Screening data: PubChem BioAssay, National Center for Advancing Translational Sciences (NCATS)
An excerpt weighted towards active compounds, which were near 21% of everything screened.
Pf growth 48h = P. falciparum growth inhibition at 48 hours (one generation); P. falciparum luciferase growth in erythrocytes, 48 h; Potency, µM (top dose mostly 28.7 µM), for inactives: at the highest dose activity change, negative = inhibition, most hits filed as inhibitors; actives 5.9% (n = 310,000); note: potency is the fitted concentration of half-maximal effect; % is set by controls: 0 for no effect and ±100 for the full control effect
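Read-out is firefly luciferase luminescence from an integrated reporter in P. falciparum, so falling signal marks reduced parasite growth. Infected erythrocytes were at 2% hematocrit and 0.1% parasitemia (final) in Albumax-supplemented RPMI 1640.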
HCV inhibitor = inhibitors of hepatitis C virus infection; Huh7.5.1 HCVcc-Cre infection, luciferase reporter, 44 h; Potency, µM (highest dose often 41.8 µM), for inactives: top-dose activity change, negative = inhibition, actives largely listed as inhibitors; actives 3.4% (n = 340,000); AID 651820; note: potency is the fitted concentration of half-maximal effect; % is set by controls: 0 for no effect and ±100 for the full control effect
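HCVcc-Cre virus at an moi near 0.5 was added right after compound to cells cultured 4 h from seeding (1,000 cells/well). Luciferase activity was determined 44 h later, 15 min after substrate addition at RT.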
AMA1 RON2 block = inhibitors of Plasmodium falciparum AMA1-RON2 interaction; AlphaScreen AMA1-biotinylated RON2 peptide binding; actives 0.2% (n = 360,000); Potency, µM (titrated, usually from 58.2 µM), for inactives: at the top dose activity change, negative = inhibition, actives largely listed as inhibitors; AID 720542;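 note: potency is the fitted concentration of half-maximal effect; 0% = vehicle wells and -100% = peptide control; nearly all actives have a fitted effect of over 45% in size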
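AMA1 (3D7) with his tag at 25 nM final met compounds first, then biotinylated RON2 peptide at 25 nM; detection used donor plus acceptor beads, 10 µg/mL apiece, read by AlphaScreen after 30 min at room temperature.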
Cycloheximide cs = affects cycloheximide protein synthesis inhibition readout, counter-screen | cell reporter, cycloheximide protein synthesis inhibition counterscreen | max response, % | actives 12% (n = 300,000) | AID 2314; in the data active = max response mostly above about 13%, no sharp cut-off; inactive = mostly below about 14%; note: read at 38.3 µM for the half of the compounds with a filed dose; 0% is about no effect
Pf growth 96h = P. falciparum growth inhibition at 96 hour, primary screen for plastid delayed-death inhibitors; actives 6.9% (n = 320,000); Potency, µM (series often up to 28.7 µM), for inactives: top-dose activity change, negative = inhibition, actives largely listed as inhibitors; P. falciparum luciferase reporter growth, 96 h; note: potency is the fitted concentration of half-maximal effect; % is set by controls: 0 for no effect and ±100 for the full control effect
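Plates of compound plus infected erythrocytes (2% hematocrit, 0.05% parasitemia final) incubate 96 hours, 37 C, 5% CO2. Detection reagent added; reduced luminescence from the parasites' luciferase reporter flags inhibition.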
Shiga toxin inh = blocks Shiga toxin action in Vero cells. Vero cells, Shiga toxin protein synthesis inhibition reporter. inhibition, % at 38.7 µM. actives 9.2% (n = 290,000); in the data active = inhibition mostly above about 28%, no sharp cut-off; inactive = mostly below about 43%; note: 0% is about no effect
An asterisk follows results filed as active; [ ] = remark or other dose. Unless noted, calls come from the whole dose curve; as a rule, active = well fitted curve in the direction sought with a large enough effect; inconclusive = small, poorly fitted or top-dose-only effect, or another doubt; inactive = no such curve, though single readings can be large; an effect the other way counts as inactive or inconclusive.

How did O=C(Nc1ccc(C(F)(F)F)cc1)c1ccccc1-n1cnnn1 do in these assays?
Pf growth 48h: 11.5%; HCV inhibitor: 10.3%; AMA1 RON2 block: -2.7%; Pf growth 96h: -17.8%

What do the screens show for `COc1ccc(CNCCC2(Cc3ccccc3)CC(C)N(C)CC2C)cc1OC` (centres undefined)?
Pf growth 48h: inconclusive; HCV inhibitor: 7.94µM*; AMA1 RON2 block: -2.0%; Cycloheximide cs: -1.4; Pf growth 96h: -4.0%; Shiga toxin inh: 7.1

What do the screens show for `CC(C)(C)C(=O)OCOP(=O)(COCCn1cnc2c(N)ncnc21)OCOC(=O)C(C)(C)C`?
Pf growth 48h: 15.1µM*; Pf growth 96h: 6.75µM*

How did Brc1ccc(/C=N/Nc2ncnc3c2cnn3Cc2ccccc2)cc1 do in these assays?
Pf growth 48h: inconclusive; HCV inhibitor: 13.6%; AMA1 RON2 block: -6.5%; Cycloheximide cs: -1.2; Pf growth 96h: -4.3%; Shiga toxin inh: 17.2

What do the screens show for `COc1ccc2sc(NCc3ccccc3)nc2c1`?
Pf growth 48h: 180.8%; HCV inhibitor: -1.2%; AMA1 RON2 block: -5.9%; Cycloheximide cs: 48.4*; Pf growth 96h: 183.6%; Shiga toxin inh: 145.9*

What do the screens show for `CC(=O)c1cccc(NS(=O)(=O)c2c(C(=O)N3CCOCC3)c(C)n(C)c2C)c1`?
Pf growth 48h: -2.9%; HCV inhibitor: 18.5%; AMA1 RON2 block: -5.5%; Cycloheximide cs: -3.8; Pf growth 96h: inconclusive; Shiga toxin inh: 7.0

Results for Cc1ccccc1C(=O)N1CCC(C(=O)Nc2cc(C(F)(F)F)ccc2N2CCCC2)CC1 ?
Pf growth 48h: -23.7%; HCV inhibitor: -24.4%; AMA1 RON2 block: 10.6%; Pf growth 96h: 10.4µM*

What do the screens show for `Cc1ccc(-n2c([C@@H]3C[C@H]3c3ccccc3)n[nH]c2=S)cc1`?
Pf growth 48h: 7.4%; HCV inhibitor: 6.8%; AMA1 RON2 block: 32.3%; Cycloheximide cs: 7.5; Pf growth 96h: 1.9%; Shiga toxin inh: 21.9

Results for CCCC[C@@H]1C=C(C(=O)O)[C@H](c2ccc(Br)cc2)N1S(=O)(=O)c1ccc(C)cc1 ?
HCV inhibitor: 32.9%[8.37 µM]; AMA1 RON2 block: 14.0%

How did Cc1ccc(OCC(=O)N/N=C2\CC(=O)CC(C)(C)C2)c(Br)c1 do in these assays?
Pf growth 48h: -1.0%; HCV inhibitor: 6.1%; AMA1 RON2 block: 94.1%; Cycloheximide cs: 1.0; Pf growth 96h: 9.28µM*; Shiga toxin inh: -4.2

What do the screens show for `O=c1c2ccccc2c(C=Nc2cccc(S(=O)(=O)NC3=NCCCCC3)c2)c(O)n1Cc1ccccc1`?
Pf growth 48h: 1.65µM*; HCV inhibitor: -23.1%; AMA1 RON2 block: -12.0%; Cycloheximide cs: -0.3; Pf growth 96h: inconclusive; Shiga toxin inh: -6.3

How did COCCn1c(NC(=S)NC(=O)C23CC4CC(CC(C4)C2)C3)cc(=O)[nH]c1=O do in these assays?
Pf growth 48h: inconclusive; HCV inhibitor: 7.2%; AMA1 RON2 block: -6.7%; Cycloheximide cs: -2.7; Pf growth 96h: 14.7µM*; Shiga toxin inh: -6.0

Results for Cc1cc(/C=N/n2cnnc2)c(C)n1-c1ccc(Cl)cc1 ?
Pf growth 48h: -2.9%; HCV inhibitor: 10.0%; AMA1 RON2 block: -12.8%; Cycloheximide cs: -2.1; Pf growth 96h: 43.2%; Shiga toxin inh: 7.4

What do the screens show for `CN(C)c1ccnc(NCc2ccccc2)c1C#N`?
Pf growth 48h: 9.5%; HCV inhibitor: 11.9%; AMA1 RON2 block: -18.6%; Cycloheximide cs: 30.1*; Shiga toxin inh: 55.1*

What do the screens show for `c1ccc(-c2nc(N3CCOCC3)sc2-c2ccccc2)cc1`?
Pf growth 48h: -14.7%; HCV inhibitor: inconclusive; AMA1 RON2 block: -14.8%; Cycloheximide cs: 8.0; Pf growth 96h: -12.7%; Shiga toxin inh: -0.9

How did CC1(C)CC(=O)C2=C(C1)Oc1ncn(CCCn3ccnc3)c(=N)c1C2c1ccccc1 (centres undefined) do in these assays?
Pf growth 48h: inconclusive; HCV inhibitor: inconclusive; AMA1 RON2 block: -22.6%; Cycloheximide cs: -6.0; Pf growth 96h: inconclusive; Shiga toxin inh: -5.9

Results for COc1cc2c(cc1OC)[C@@H](NC(=O)CCc1ccccc1)[C@H](OCc1ccccc1)C2 ?
HCV inhibitor: -16.3%; AMA1 RON2 block: -16.1%

Results for CC1(NC(=O)Cc2c(F)cccc2Cl)CCS(=O)(=O)C1 (centres undefined) ?
HCV inhibitor: -3.8%; AMA1 RON2 block: -6.8%

How did Cc1cccc(C)c1OCc1cc(C(=O)N2CCN(c3ccccc3)CC2C)no1 (centres undefined) do in these assays?
Pf growth 48h: 5.9%; AMA1 RON2 block: -29.1%; Cycloheximide cs: 15.9*; Pf growth 96h: 22.7%; Shiga toxin inh: 26.0

What do the screens show for `O=S(=O)(c1ccccc1)C1CC1(c1ccccc1)c1ccccc1` (centres undefined)?
HCV inhibitor: 2.1%; AMA1 RON2 block: 4.7%

What do the screens show for `CC(=O)Cn1c(CN2CCCCC2)nc2ccccc2c1=O`?
Pf growth 48h: 10.4µM*; HCV inhibitor: 1.3%; AMA1 RON2 block: 5.2%; Cycloheximide cs: -0.9; Pf growth 96h: 12.0%; Shiga toxin inh: -8.9

Results for COc1ccc(S(=O)(=O)N2CCOC2CNC(=O)C(=O)NCCN2CCOCC2)cc1C (centres undefined) ?
Pf growth 48h: 0.3%; AMA1 RON2 block: 9.8%; Cycloheximide cs: -0.8; Pf growth 96h: -1.2%; Shiga toxin inh: 2.9

Results for COc1cc(C(C)=O)ccc1OCC(=O)Nc1ccc(C)c(S(=O)(=O)N2CCCCCC2)c1 ?
Pf growth 48h: inconclusive; HCV inhibitor: 3.98µM*; AMA1 RON2 block: -1.3%; Pf growth 96h: inconclusive

How did O=C(COc1ccccc1F)Nc1c2c(nn1-c1ccccc1)CS(=O)(=O)C2 do in these assays?
Pf growth 48h: inconclusive; AMA1 RON2 block: 16.9%; Cycloheximide cs: -2.6; Pf growth 96h: inconclusive; Shiga toxin inh: -8.8

How did O=C(NNC(=O)C1CC(c2cccs2)=NO1)Nc1ccccc1 (centres undefined) do in these assays?
Pf growth 48h: 2.9%; HCV inhibitor: 13.2%; AMA1 RON2 block: 92.5%; Cycloheximide cs: -1.9; Pf growth 96h: 38.0%; Shiga toxin inh: -3.9

How did Cn1nnc(NC(=S)NC(=O)c2cccc3c(Cl)cccc23)n1 do in these assays?
Pf growth 48h: inconclusive; HCV inhibitor: 20.7%; AMA1 RON2 block: 100.5%; Cycloheximide cs: 14.6; Pf growth 96h: inconclusive; Shiga toxin inh: -4.8

What do the screens show for `O=C(O)c1ccc(-c2ccccn2)s1`?
Pf growth 48h: 0.0%; HCV inhibitor: 22.4%; AMA1 RON2 block: 5.6%; Cycloheximide cs: 44.7*; Pf growth 96h: 20.7%; Shiga toxin inh: 29.1*

Results for C/C(=N\NC(=O)c1ccc(Cl)cc1)c1ccc(N2CCOCC2)cc1 ?
Pf growth 48h: -3.4%; HCV inhibitor: -7.2%; AMA1 RON2 block: 9.9%; Cycloheximide cs: 24.9*; Pf growth 96h: -3.6%; Shiga toxin inh: 20.2
